Reference: PubChem BioAssay AID624483 (NMMLSC, 2012)
About 11,000 (3.1%) of roughly 360,000 compounds were called active. Roughly 2% stayed inconclusive and do not appear here. Shown is part of a subset that was picked to be rich in actives. A number with no mark means an inactive call. No stated cut-off is given here; in the data, active means fluorescence intensity above about 16000; inconclusive means no clear call, values can overlap the other calls; inactive means below that.

Experiment: compound fluorescence in toxin protease inhibitor counterscreen, primary screen, artefact control for toxin protease inhibitor project, biochemical, multiplex microsphere, HTS (AID 624483)
Settings: compound autofluorescence counterscreen, microsphere flow cytometry; active compounds read high

Row | SMILES | fluorescence intensity
1 | CCCC(=O)Nc1cccc(NC(=S)NC(=O)C(C)Oc2ccc(Cl)cc2Cl)c1 (stereo not given) | 2030
2 | O=C(CNC(=O)c1ccccc1)NCC(=O)OCc1ccc(Cl)cc1 | 22400 (active)
3 | CCn1ncc(C2=NOC(C(=O)N3CCN(c4ccccc4)CC3)C2)c1C (stereo not given) | 9650
4 | OC[C@@H]1CN(Cc2cccs2)C[C@H](n2cnc3c(Nc4ccccc4)ncnc32)O1 | 2850
5 | CC1(C(=O)O)CCCN(C(=O)/C=C/c2ccccc2)C1 (stereo not given) | 3760
6 | COc1c(F)c(F)c(C(=O)O)c(Nc2ccccc2C)c1F | 21400 (active)
7 | CCCNC(=O)C1(C)CCN(C(=O)c2cc(F)ccc2C)C1 (stereo not given) | 3600
8 | Fc1ccc(N2CCN(Cc3ccc4c(c3)OCO4)CC2)cc1 | 22800 (active)
9 | O=C(NC(=S)Nc1cccc(-c2ccc(CO)o2)c1)c1cccs1 | 4550
10 | O=C(CN(C(=O)c1nsc(Cl)c1Cl)c1cccc(F)c1)NC1CCCC1 | 4350
11 | c1ccc(CSc2nnc(-c3ccco3)c(-c3ccco3)n2)cc1 | 20900 (active)
12 | COc1ccc(CCNC(=O)c2ccc3c(c2)NC(=O)C(N2CCOCC2)S3)cc1OC (stereo not given) | 3710
13 | Nc1nc(SCc2cccc(Br)c2)n[nH]1 | 3680
14 | Nc1c(C(=O)OCC(=O)Nc2ccc(OC(F)F)cc2)[nH]c(=O)[nH]c1=O | 3380
15 | CCOC(=O)N1C(=O)C[C@](Sc2ccc(C)cc2)(C(=O)OC)[C@H]1c1ccccc1 | 5390
16 | O=C(O)c1ccc(COc2c(F)c(F)cc(F)c2F)o1 | 5310
17 | Cc1cccc(-c2cnc(C(O)c3ccc4ccccc4c3)[nH]2)c1 (stereo not given) | 3610
18 | Oc1ccc2ccc3cccc[n+]3c2c1 | 4220
19 | COc1ccc(C(=O)OCC(=O)NC(=O)CCSc2ccccc2)cc1 | 2520
20 | COC(=O)c1ccc(CN2CCC(CO)(Cc3ccc(OC)cc3)CC2)cc1 | 3600
21 | Cc1cc(OCC(=O)N(C)c2c(N)n(Cc3ccccc3)c(=O)[nH]c2=O)c(C(C)C)cc1Cl | 5120
22 | Cc1ccc(S(=O)(=O)N2CCN(c3ccccc3)CC2)cc1C | 4010
23 | COc1ccc(/C=N/Nc2ncnc3sc4c(c23)CCCC4)cc1O | 1980
24 | COc1ccc(C)cc1NC(=O)c1ccc(-c2ccc(C(C)=O)cc2)o1 | 3980
25 | COc1cc(/C=C/CNC[C@H]2O[C@@H](n3cnc(C(N)=O)n3)[C@H](O)[C@@H]2O)ccc1O | 3180

Row | SMILES | fluorescence intensity
26 | N#Cc1ccccc1S(=O)(=O)N1CCN(Cc2c(O)ccc3ccccc23)CC1 | 2850
27 | CCOc1cccc(-c2nnc(SCC(=O)NC3CC3)n2C)c1 | 5480
28 | Cc1cc(N2CCN(S(=O)(=O)c3ccc(C)c(C)c3)CC2)c2ccccc2n1 | 23300 (active)
29 | C/C(=N/NC(=O)c1ccncc1)c1ccc2c(c1)OCO2 | 3750
30 | Cc1ccc(NC(=O)NC(=O)N(C2CCCCC2)S(=O)(=O)c2ccccc2)cc1 | 9210
31 | CCOC1=C2[C@@H](CN(S(=O)(=O)c3ccc(C)cc3)[C@H]2c2ccccc2F)[C@H]2C(=O)N(Cc3ccccc3)C(=O)[C@H]2C1 | 4840
32 | COc1cc(C2C(C(=O)Nc3ccccc3OC)=C(C)Nc3ncnn32)ccc1O (stereo not given) | 6420
33 | CCC1(CC)NC(=O)N(Cc2nc3ccccc3s2)C1=O | 3380
34 | O=C(NCc1ccco1)C1CCCN(S(=O)(=O)c2cnc[nH]2)C1 (stereo not given) | 5600
35 | COC(=O)Nc1ccc(S(=O)(=O)N2CCN(CCN3C(=O)C4C5C=CC(C5)C4C3=O)CC2)cc1 (stereo not given) | 21300 (active)
36 | CCCOc1cc(C)c(S(=O)(=O)n2nnc3ccccc32)cc1C | 16800 (active)
37 | CCOc1cc(C)c(S(=O)(=O)NCc2ccccn2)cc1C | 3700
38 | CC(C)(C)c1ccc(CN2C(=O)CN=C(c3ccccc3)c3ccccc32)cc1 | 16300 (active)
39 | COc1ccc(CCNC(=O)CN2C(=O)CCSc3ccccc32)c(OC)c1 | 4070
40 | Cc1cc(C)cc(-c2nnc(SCC(=O)NC3CC3)o2)c1 | 8900
41 | CCOC(=O)C1(S(=O)(=O)c2ccc(Cl)cc2)CCN(Cc2ccccc2)CC1 | 22200 (active)
42 | CCC(C)(C)NC(=O)CN(Cc1cccs1)C(=O)CNS(=O)(=O)c1ccc(F)cc1 | 4360
43 | Cc1ccc(S(=O)(=O)N2CCN(C(=O)Cn3c(=O)cnc4ccccc43)CC2)c(C)c1 | 5660
44 | COc1ccc(-n2c(SCC(=O)Nc3ccc4c(c3)OCO4)nnc2C(C)N2CCCCC2)cc1 (stereo not given) | 6740
45 | CCc1ccc2ncc(C(=O)c3ccccc3)c(N3CCOCC3)c2c1 | 6180
46 | O=C(c1cccc(S(=O)(=O)N2CCOCC2)c1)N1CCOCC1 | 25300 (active)
47 | CCOc1ccc(CNC(=O)C2CCCN(c3nnc(C)c4c(C)n(-c5ccccc5)nc34)C2)cc1 (stereo not given) | 9860
48 | COc1ccc(CC(N)c2csc(NC(=O)Nc3ccc(C(C)C)cc3)n2)cc1 (stereo not given) | 3480
49 | CCN(c1ccccc1)S(=O)(=O)c1ccc(NC(=O)C(C)(C)C)cc1 | 23900 (active)
50 | COCCOC(=O)c1sc(=S)n(CCOC)c1N | 23500 (active)
